The target of this assay is FXR LBD (GAL4 fusion) (UniProt Q96RI1). The assay is described as follows: luciferase reporter transactivation, fold of solvent control; higher = stronger receptor activation. The settings on record: HEK293T, exposure time: 24 h. Here is the method:
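HEK293T cells were transiently transfected with a GAL4-DBD fused to the ligand-binding domain of a human nuclear receptor (PPARα, PPARγ, PPARδ, FXR, LXRα, PXR, RARα or CAR), the GAL4-(UAS)5-TK firefly luciferase reporter and a Renilla luciferase normalisation plasmid. Cells were exposed to compound for 24 h in 0.5% DMSO. Firefly/Renilla luciferase was expressed as fold of the solvent control (=1). Values are the mean of 2-3 biological replicates; receptor agonists were used as positive controls.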
On the technique in general: In a reporter assay the amount or activity of a reporter protein is the signal.

Chain of FXR LBD (GAL4 fusion) (Q96RI1 whole entry, looked up, the tested form may be a part): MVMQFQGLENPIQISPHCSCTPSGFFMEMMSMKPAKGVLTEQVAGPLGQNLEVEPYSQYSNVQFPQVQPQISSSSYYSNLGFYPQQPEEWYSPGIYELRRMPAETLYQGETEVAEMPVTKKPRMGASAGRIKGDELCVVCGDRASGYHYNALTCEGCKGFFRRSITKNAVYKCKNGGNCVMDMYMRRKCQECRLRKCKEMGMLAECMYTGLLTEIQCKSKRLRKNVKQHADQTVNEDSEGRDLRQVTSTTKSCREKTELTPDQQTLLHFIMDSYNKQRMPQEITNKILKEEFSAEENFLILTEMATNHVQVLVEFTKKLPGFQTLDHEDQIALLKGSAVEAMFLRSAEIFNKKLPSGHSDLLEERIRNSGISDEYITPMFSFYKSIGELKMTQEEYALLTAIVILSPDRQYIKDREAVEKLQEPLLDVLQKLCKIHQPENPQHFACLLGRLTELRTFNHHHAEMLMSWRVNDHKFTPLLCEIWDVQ

The compound `OCCC(F)(F)C(F)(F)C(F)(F)C(F)(F)C(F)(F)C(F)(F)F` [6:2 fluorotelomer alcohol] came in with a luciferase reporter transactivation (concentration: 1 µM) of 0.815; a luciferase reporter transactivation (concentration: 5 µM) of 0.885; a luciferase reporter transactivation (concentration: 10 µM) of 0.96; a luciferase reporter transactivation (concentration: 25 µM) of 0.834; a luciferase reporter transactivation (concentration: 50 µM) of 0.847; a luciferase reporter transactivation (concentration: 100 µM) of 0.833. The luciferase reporter transactivation reads like this: (concentration: 250 µM) 0.628; (concentration: 500 µM) 0.416.
For the compound `O=S(=O)(O)CCC(F)(F)C(F)(F)C(F)(F)C(F)(F)C(F)(F)C(F)(F)F` [6:2 fluorotelomer sulfonic acid], the luciferase reporter transactivation reads like this: (concentration: 1 µM) 1.09; (concentration: 5 µM) 0.835; (concentration: 10 µM) 1.32; (concentration: 25 µM) 1.37; (concentration: 50 µM) 1.75; (concentration: 100 µM) 2.38.
In turn, `O=C(O)C(F)(F)C(F)(F)C(F)(F)C(F)(F)F` [perfluoropentanoic acid] had a luciferase reporter transactivation (concentration: 1 µM) of 0.969; a luciferase reporter transactivation (concentration: 5 µM) of 1.05; a luciferase reporter transactivation (concentration: 10 µM) of 1.05; a luciferase reporter transactivation (concentration: 25 µM) of 1.12; a luciferase reporter transactivation (concentration: 50 µM) of 1.18; a luciferase reporter transactivation (concentration: 100 µM) of 1.11. The luciferase reporter transactivation runs as follows: (concentration: 250 µM) 1.18; (concentration: 500 µM) 2.08.
For the compound `O=S(=O)(O)CCC(F)(F)C(F)(F)C(F)(F)C(F)(F)C(F)(F)C(F)(F)C(F)(F)C(F)(F)F` [8:2 fluorotelomer sulfonic acid], the luciferase reporter transactivation is 0.842 (concentration: 1 µM); 1.12 (concentration: 5 µM); 1.16 (concentration: 10 µM); 1.21 (concentration: 25 µM); 1.53 (concentration: 50 µM); 4.17 (concentration: 100 µM). Besides, the luciferase reporter transactivation worked out at 3.41 (concentration: 250 µM) and 2.14 (concentration: 500 µM).
Regarding `CC(C)c1onc(-c2c(Cl)cccc2Cl)c1COc1ccc(/C=C/c2cccc(C(=O)O)c2)c(Cl)c1`, for the setting “concentration: 10 µM”, the luciferase reporter transactivation is 50.2.

The values above are taken from the supplement of paper PMC11402862.
